The record followed here is PubChem BioAssay (NCATS).

Several values for one entry are separate records, joined by “and”; a condition that tells them apart may be missing. Equal values may be shown once. Records with an inconclusive call do not appear. A number with no mark means an inactive call. Activity calls are given as the source filed them. Calls come from the whole dose curve; as a rule, active = well fitted curve in the direction sought with a large enough effect; inconclusive = small, poorly fitted or top-dose-only effect, or another doubt; inactive = no such curve, though single readings can be large; an effect the other way counts as inactive or inconclusive. Where a SMILES comes first, the peptide text is derived from it. [ ]: non-standard residue; d: D form. pGlu = O=C1CC[C@@H](C(=O)O)N1

Assay [1] concerns the target Cytochrome P450 3A7 (Homo sapiens) (UniProt P24462). Briefly: Cytochrome P450 family 3 subfamily A member 7 (CYP3A7) small molecule antagonists: luciferase biochemical qHTS assay (AID 1963596). Note: % is set by controls: 0 for no effect and ±100 for the full control effect; nearly all actives have a fitted effect of over 40% in size. The essentials: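 P450-Glo luminescent assay: CYP3A7 enzyme converts a proluciferin substrate to luciferin, detected by luciferase reagent; light proportional to activity. Compounds in DMSO preincubated 10 min with enzyme-substrate mix at room temperature, then NADPH regeneration added for 1 h.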
A general note: In qHTS, concentration-response curves come from the screen itself.

The nature of assay [2]: Viability qHTS for spleen associated tyrosine kinase inhibitor (SYKi) naive MV4-11 cells (AID 1963823). Note: nearly all actives have a fitted effect of over 40% in size. Note: potency is the fitted concentration of half-maximal effect. The method in brief:
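Seeding of 500 SYKi-naive MV4-11 cells per well onto pre-dispensed compounds preceded a 72 hr incubation at 37 C. Luminescent CellTiter-Glo signal, read after 10 min at room temperature, reflected viable cells.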

A short description of assay [3]: Viability qHTS for spleen associated tyrosine kinase inhibitor (SYKi) drug resistant MV4-11 cells (AID 1963824). Note: nearly all actives have a fitted effect of over 35% in size. Note: potency is the fitted concentration of half-maximal effect. The method in brief:
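SYK inhibitor-resistant MV4-11 AML cells, 500 per well, added to predispensed compounds and incubated 72 hr at 37 C, 5% CO2. Viability measured by CellTiter-Glo luminescence after 10 min at room temperature.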

Assay [4] is described as follows: Cellular viability qHTS for adrenocortical cancer (ACC) cell line SW-13 (AID 1963989).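 For activity (max response): cells grown in serum-free medium with ITS supplement; % is set by controls: 0 for no effect and ±100 for the full control effect.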 Note: nearly all actives have a fitted effect of over 65% in size. Note: potency is the fitted concentration of half-maximal effect. The following applies: SW-13 ACC cells viability, CellTiter-Glo, 48 h; activity (max response): hits give low values. The method in brief: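 Here, serum-free SW-13 cultures were dosed up to 46 uM. Following 48 h, ATP-dependent luminescence (CellTiter-Glo) reported viable cells, and logistic modeling produced IC50 values.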

Assay [5] in a line: Quantitative highthroughput screen to assess conditional lethalithy of SEM cells grown in Human Plasma-Like Medium with dialyzed fetal bovine serum (HPLM+ds) (AID 1963882). For Viability: series mostly up to about 46 µM. Note: nearly all actives have a fitted effect of over 35% in size. Note: potency is the fitted concentration of half-maximal effect. The method in brief: (§1)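 Each medium arm—HPLM with 10% dialyzed FBS, or RPMI1640 with 5 mM glucose and 10% untreated or dialyzed FBS—was screened against an 11-point, 3-fold compound titration for 48 h at 37 °C, with CellTiter-Glo luminescence as endpoint.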

Assay [6] is described as follows: Quantitative highthroughput screen to assess conditional lethalithy of SEM cells grown in RPMI1640 with unreated serum (RPMI+s) (AID 1963883).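 For Viability: 100% = DMSO wells and 0% = empty wells without cells.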 Note: nearly all actives have a fitted effect of over 35% in size. Note: potency is the fitted concentration of half-maximal effect. The essentials: as §1
The nature of assay [7]: Quantitative highthroughput screen to assess conditional lethalithy of SEM cells grown in RPMI1640 with dialyzed fetal bovine serum (RPMI+ds) (AID 1963884).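 For Viability: series mostly up to about 46 µM; 100% = DMSO control wells and 0% = empty wells without cells.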 Note: nearly all actives have a fitted effect of over 35% in size. Note: potency is the fitted concentration of half-maximal effect. The essentials: as §1
Assay [8] in a line: Cellular viability qHTS for adrenocortical cancer (ACC) cell line NCI-H295R (AID 1963990). Note: nearly all actives have a fitted effect of over 60% in size. Note: potency is the fitted concentration of half-maximal effect. The method in brief:
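Viability of NCI-H295R after 48 h of treatment (final up to 46 uM) measured through cellular ATP luminescence.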

Cytochrome P450 3A7 (Homo sapiens), sequence (P24462 whole entry, looked up): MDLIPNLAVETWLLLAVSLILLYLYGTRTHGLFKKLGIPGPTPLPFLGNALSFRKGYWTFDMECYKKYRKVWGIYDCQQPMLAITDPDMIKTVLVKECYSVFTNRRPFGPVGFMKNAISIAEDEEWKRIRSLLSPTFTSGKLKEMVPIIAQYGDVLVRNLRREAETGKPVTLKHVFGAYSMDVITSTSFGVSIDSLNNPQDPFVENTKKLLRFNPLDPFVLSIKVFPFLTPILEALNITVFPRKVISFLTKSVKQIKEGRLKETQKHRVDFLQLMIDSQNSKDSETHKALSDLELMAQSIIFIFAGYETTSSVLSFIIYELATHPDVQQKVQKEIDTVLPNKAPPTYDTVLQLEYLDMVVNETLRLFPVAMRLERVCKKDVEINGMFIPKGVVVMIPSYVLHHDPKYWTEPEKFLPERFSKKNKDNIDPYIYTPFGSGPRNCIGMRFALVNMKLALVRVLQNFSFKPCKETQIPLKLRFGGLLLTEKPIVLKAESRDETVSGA

Take `CC(=O)Nc1c(I)cc(I)c(C(=O)O)c1I`: the Potency entry in assay [1], in assay [2] and in assay [3] was “inactive” each time. For the same compound, in assay [4], the activity (max response) is -1.35%.

Take `CCOCCn1c(C2CCN(CCc3ccc(C(C)(C)C(=O)O)cc3)CC2)nc2ccccc21`: the Potency entry in assay [1], in assay [2] and in assay [3] was “inactive” each time. For the same compound, the activity (max response) in assay [4] was 2.01%.

Take `O=C(O)c1ccccc1OP(=O)(O)O`: the Potency result in assay [1], in assay [2] and in assay [3] was “inactive” each time. Also, the activity (max response) in assay [4] is 16.4%.

For the compound `CN=C(NC#N)Nc1ccc(C2=NNC(=O)CC2C)cc1` (stereo not given), the Potency entry in assay [1], in assay [2] and in assay [3] was “inactive” in each case. Moreover, the activity (max response) in assay [4] is -6.43%.

With `COc1cc2c(Oc3ccc4[nH]c(C)cc4c3F)ncnc2cc1OCCCN1CCCC1`, the Potency result in assay [1] was “inactive”. In addition, the Potency in assay [2] was 13 µM (active) and 3.32 µM (active); in assay [3], 5.8 µM (active) and 2.63 µM (active); in assay [5], 9.35 µM (active); in assay [6], 4.18 µM (active); in assay [7], 5.26 µM (active); in assay [4] it was 25.1 µM (active). Further, the Potency in assay [8] is 22.4 µM (active).

For the compound `COc1ccc(/C(C)=C/C(=O)O)c(OC)c1`, the Potency result in assay [1], in assay [2] and in assay [3] was “inactive” in each case. The activity (max response) in assay [4] is 9.2%.

Consider `COc1cc(/C=C/C(N)=O)cc(OC)c1OC`, for which the Potency result in assay [1], in assay [2] and in assay [3] was “inactive” throughout. Further, in assay [4], the activity (max response) was 17.9%.

For the compound `COC(=O)Nc1nc2ccc(Sc3ccccc3)cc2[nH]1`, the Potency result in assay [1] was “inactive”. Besides, the Potency in assay [2] is 372 nM (active); in assay [3], 417 nM (active); in assay [6], 2.35 µM (active); in assay [7], 2.96 µM (active); in assay [4], 184 nM (active) and 316 nM (active); in assay [8], 130 nM (active) and 316 nM (active).

Regarding `O=C1N=C(O)CN1/N=C/c1ccc(-c2ccc([N+](=O)[O-])cc2)o1`, the Potency result in assay [1], in assay [2] and in assay [3] was “inactive” each time. Besides, the activity (max response) in assay [4] is 12.2%.

Consider `CC1(C)S[C@@H]2[C@H](NC(=O)C(C(=O)O)c3ccccc3)C(=O)N2[C@H]1C(=O)O` (stereo not given in full), for which the Potency entry in assay [1], in assay [2] and in assay [3] was “inactive” in each case. For the same compound, in assay [4], the activity (max response) was 3.14%.

As for `COc1cc(C=O)ccc1O`, the Potency result in assay [1], in assay [2] and in assay [3] was “inactive” in each case. Moreover, in assay [4], the activity (max response) was 3.08%.

Take `Cc1[nH]c(/C=C2\C(=O)Nc3ccc(F)cc32)c(C)c1C(=O)NC[C@H](O)CN1CCOCC1`: in assay [1], the Potency entry was “inactive”. The Potency in assay [2] was 13 nM (active) and 26.3 nM (active); in assay [3], 23.1 nM (active) and 46.8 nM (active). For the same compound, in assay [4], the activity (max response) is -9.94%.

As to `CCCCCCCCCCCCOS(=O)(=O)O`, the Potency result in assay [1], in assay [2] and in assay [3] was “inactive” in each case. Moreover, the activity (max response) in assay [4] is 4.63%.

`FC(F)(F)C(F)(F)C(F)(F)C(F)(F)C(F)(F)C(F)(F)C(F)(F)C(F)(F)Br`: the Potency entry in assay [1], in assay [2] and in assay [3] was “inactive” in each case. The activity (max response) in assay [4] was 7.96%.

Take `Cn1cc(-c2cnn3c(N)c(Br)c([C@@H]4CCCNC4)nc23)cn1`: the Potency entry in assay [1] was “inactive”. The Potency in assay [2] is 417 nM (active); in assay [3] it was 731 nM (active) and 468 nM (active); in assay [4], 12.6 µM (active).

On to `CCCCC/C(C=O)=C\c1ccccc1`, for which the Potency entry in assay [1], in assay [2] and in assay [3] was “inactive” throughout. The activity (max response) in assay [4] was 6.34%.

For the compound `CCNC(=O)[C@@H]1CCCN1C(=O)[C@H](CCCN=C(N)N)NC(=O)[C@H](CC(C)C)NC(=O)CNC(=O)[C@H](Cc1ccc(O)cc1)NC(=O)[C@H](CO)NC(=O)[C@H](Cc1c[nH]c2ccccc12)NC(=O)[C@H](Cc1cnc[nH]1)NC(=O)[C@@H]1CCC(=O)N1` ([pGlu]HWSYGLRP-NHEt), the Potency result in assay [1] and in assay [3] was “inactive” throughout. Also, in assay [2], the Potency is 13300 nM (active). In addition, in assay [4], the activity (max response) is 7.58%.

With `CN1CCN(C(c2ccccc2)c2ccccc2)CC1`, the Potency entry in assay [1], in assay [2] and in assay [3] was “inactive” in each case. Further, the activity (max response) in assay [4] is -4.21%.

`Cc1ccc(-c2ccccc2C#N)cc1`: the Potency entry in assay [1], in assay [2] and in assay [3] was “inactive” in each case. Further, in assay [4], the activity (max response) is 12.9%.

In the case of `c1ccc2c(-c3cnn4cc(-c5ccc(N6CCNCC6)cc5)cnc34)ccnc2c1`, the Potency entry in assay [1] is “inactive”. The Potency in assay [2] was 525 nM (active); in assay [3], 833 nM (active); in assay [5], 2.64 µM (active); in assay [6], 5.26 µM (active); in assay [4], 3.98 µM (active); in assay [8], 3.16 µM (active).

As to `C[C@H](Nc1ncnc2nc[nH]c12)c1cc2cccc(Cl)c2c(=O)n1-c1ccccc1`, the Potency entry in assay [1] is “inactive”. For the same compound, the Potency in assay [2] is 11800 nM (active); in assay [3], 5.8 µM (active) and 6.61 µM (active). Also, in assay [4], the activity (max response) is -1.12%.

For the compound `C[C@H]1COc2c(C3(N)CC3)c(F)cc3c(=O)c(C(=O)O)cn1c23`, the Potency entry in assay [1], in assay [2] and in assay [3] was “inactive” each time. The activity (max response) in assay [4] was -1.24%.

Regarding `CC(C(=O)O)c1ccc(CC2CCCC2=O)cc1` (stereo not given), the Potency result in assay [1], in assay [2] and in assay [3] was “inactive” each time. Further, the activity (max response) in assay [4] was 7.96%.

On to `CCO[C@H](Cc1ccc(OCCc2ccc(OS(C)(=O)=O)cc2)cc1)C(=O)O`, for which the Potency entry in assay [1], in assay [2] and in assay [3] was “inactive” in each case. For the same compound, the activity (max response) in assay [4] is 6.74%.

Turning to `COc1cnc(NS(=O)(=O)c2ccc(N)cc2)nc1`, the Potency entry in assay [1], in assay [3], in assay [5] and in assay [7] was “inactive” throughout. In addition, in assay [2], the Potency was 1.2 nM (active). In assay [4], the activity (max response) was 10.3%.

As for `Cc1nc2ccc(CN(C)c3ccc(C(=O)N[C@@H](CCC(=O)O)C(=O)O)s3)cc2c(=O)[nH]1`, the Potency result in assay [1], in assay [6] and in assay [8] was “inactive” throughout. For the same compound, the Potency was 6.6 nM (active) in assay [2] and 7.4 nM (active) in assay [3].

On to `CO[C@@]1(NC(=O)CSC[C@@H](N)C(=O)O)C(=O)N2C(C(=O)O)=C(CSc3nnnn3C)CS[C@@H]21`, for which the Potency entry in assay [1], in assay [2] and in assay [3] was “inactive” throughout. Also, the activity (max response) in assay [4] was -7.39%.

Regarding `O=c1ccc2ccccc2o1`, the Potency entry in assay [1], in assay [2] and in assay [3] was “inactive” throughout. In addition, the activity (max response) in assay [4] is -0.445%.
